Rows were chosen to be rich in hits. Some 22% of all compounds tested hit in one or more screens of this group.
CYP2C9 inh = blockers of cytochrome P450 2C9 activity – biochemical, luminescence, ADME assay, primary screen | P11712 | CYP2C9 Supersomes, luciferin-H conversion | inhibition, % at 5 µM | actives 20% (n = 96,000);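 active means blocking of liver enzyme CYP2C9 beyond about 50% at 5 µM, limit read from the data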
CYP2C19 inhib = blockers of cytochrome P450 2C19 activity – biochemical, luminescence, ADME assay, primary screen. inhibition, % at 5 µM. P33261. actives 21% (n = 96,000). CYP2C19 Supersomes, luciferin-H EGE luminescence, 30 min;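 active means CYP2C19 inhibition above a set limit at 5 µM in the primary screen, cut at about 50% in these data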;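 further: plate controls were negative control wells for no effect and 2.5 mM tranylcypromine positive control for full effect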
Target sequence (P33261 whole entry, looked up): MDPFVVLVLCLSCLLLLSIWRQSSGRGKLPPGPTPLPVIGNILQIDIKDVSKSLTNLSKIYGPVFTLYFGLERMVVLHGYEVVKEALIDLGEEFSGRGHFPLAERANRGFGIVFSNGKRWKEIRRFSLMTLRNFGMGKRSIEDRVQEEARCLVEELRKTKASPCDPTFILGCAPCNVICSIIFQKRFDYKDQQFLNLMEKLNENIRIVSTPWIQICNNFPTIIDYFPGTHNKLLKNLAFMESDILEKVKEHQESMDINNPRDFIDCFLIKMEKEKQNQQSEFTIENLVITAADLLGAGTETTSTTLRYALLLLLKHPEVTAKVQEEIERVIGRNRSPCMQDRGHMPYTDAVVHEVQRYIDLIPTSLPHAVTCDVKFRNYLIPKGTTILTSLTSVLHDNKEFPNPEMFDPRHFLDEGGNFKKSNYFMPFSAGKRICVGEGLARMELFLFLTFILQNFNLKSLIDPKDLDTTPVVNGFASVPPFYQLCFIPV
Measles CPE = compounds protecting cells from measles virus cytopathic effect, primary screen, measles RdRp inhibitor project, single point, MLSMR library, absorbance. Measles virus-infected cells, CPE protection. actives 1.5% (n = 140,000). protection (pct of control), % at 4 µM. AID 841, 2007; in the data active means protection mostly above about 24%, no sharp cut-off; inactive means mostly below about 26%
CYP2C9 act = human CYP2C9 activators, primary screen, biochemical, luminescence; Cytochrome P450 2C9 (Homo sapiens), P11712; recombinant CYP2C9, luciferin-H conversion; active compounds read high; factor 1 = untreated enzyme, 0 = blocked; activation factor at 5 µM; actives 1.4% (n = 96,000); AID 1024, 2008;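 active means activation factor of 2 or more for CYP2C9 at a 5 µM dose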;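 further: 0 = sulfaphenazole-blocked wells and 1 = vehicle-only wells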
CYP2C19 activ = human CYP2C19 activators, primary screen, biochemical, luminescence. recombinant CYP2C19, luciferin-H EGE luminescence; active compounds read high; 0 = fully inhibited enzyme, 1 = untreated enzyme. AID 1025, 2008. 96,000 tested, under 10 active. activation factor at 5 µM. Cytochrome P450 2C19 (Homo sapiens), P33261;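 active means activation factor of at least 2 at 5 µM in the primary screen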;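 further: 0 = wells with 2.5 mM tranylcypromine and 1 = vehicle-only wells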
The depositor's hits bear a star; . = no result given.

SMILES	CYP2C9 inh	CYP2C19 inhib	Measles CPE	CYP2C9 act	CYP2C19 activ
COc1ccc(C2NC(C(=O)O)CS2)cc1COCC(F)(F)F (configuration not stated)	.	.	20	.	.
CCOc1ccc(OCC)c(NC(=O)C2CCCN2S(=O)(=O)c2cccc3cccnc23)c1 (configuration not stated)	-64	41	2	1.6	0.6
CCCS(=O)(=O)N1CCCC(C(=O)N2CCN(C(=O)OCC)CC2)C1 (configuration not stated)	-4	-12	5	1	1.1
Cc1ccc(Br)cc1S(=O)(=O)N1CCN(c2ccccc2)CC1	18	64*	7	0.8	0.4
O=C(COc1ccc(S(=O)(=O)NC2CCCCC2)cc1)NCc1ccccn1	44	6	29	0.6	0.9
O/N=C\c1ccc(-c2ccccc2)o1	.	.	31*	.	.
CCOC(=O)c1c(-c2ccccc2)csc1NC(=S)N(CC)CC	.	.	29	.	.
Cc1cc2c(=O)n(CC(=O)N3CCN(c4ccc(F)cc4)CC3)cnc2s1	-2	-4	6	1	1
Cc1ccc(NS(=O)(=O)c2cc(NC(=O)c3cc4c(s3)CCCC4)ccc2C)c(C)c1	.	.	2	.	.
Cn1c(Cn2nnc3ccccc32)nnc1SCC(=O)N1c2ccccc2CCc2ccccc21	64*	40	2	0.4	0.6
C(=C\c1ccccc1)/CSc1nnc(-c2ccncc2)n1Cc1ccco1	36	89*	2	0.6	0.1
CCSc1nc2[nH]ncc2c(=O)[nH]1	.	.	20	.	.
C=CCn1c(SCC(=O)N2CCOCC2)nc(O)c(Cc2ccccc2)c1=O	8	11	3	0.9	0.9
O=C(c1ccncc1)c1ccc(Br)cc1	62*	45	7	0.4	0.5
COc1ccccc1CCNC(=O)CCn1c(=O)oc2ccccc21	44	83*	7	0.6	0.2
NC(=O)C1CCN(c2nc(-c3ccccc3)nc3ccccc23)CC1	54*	21	5	0.5	0.8
O=C(C1CCCN(S(=O)(=O)c2cccc3nsnc23)C1)N1CCc2ccccc2C1 (configuration not stated)	15	44	4	0.8	0.6
Cc1cccc(N(C(=O)c2nsc(Cl)c2Cl)C(C(=O)NC2CCCC2)c2ccc(O)cc2)c1 (configuration not stated)	.	.	27	.	.
S=c1[nH]nc(COc2ccccc2)n1/N=C/c1ccc(Br)s1	12	45	3	0.9	0.6
Cc1c(C(=O)OCCOC(C)C)[nH]c2c1C(=O)CC(c1ccco1)C2 (configuration not stated)	75*	41	1	0.3	0.6
O=C(O)c1cc(S(=O)(=O)Nc2ccc3oc(=O)sc3c2)ccc1O	85*	23	4	0.1	0.8
O=[N+]([O-])c1cc([N+](=O)[O-])c(N2CCOCC2)cc1NCc1ccccc1	86*	29	22	0.1	0.7
COc1ccc(NC(=O)c2cccc(NC(=O)C3C4CC5OC(=O)C3C5C4)c2)c(OC)c1 (configuration not stated)	5	-4	7	1	1
COCCCn1c(SCc2nc3ccccc3c(=O)[nH]2)nc2ccccc2c1=O	67*	36	9	0.3	0.6
COC(=O)COc1ccc(S(=O)(=O)Nc2ccccc2C(=O)OC)cc1	-102	96*	6	2*	0
CCCCSc1nnc(NC(=O)CCc2ccccc2)s1	56*	21	3	0.4	0.8
COc1ccc2c(CC(=O)N3CCN(S(=O)(=O)c4cccs4)CC3)coc2c1	34	90*	4	0.7	0.1
COC(=O)c1c(-c2cccs2)csc1NC(=O)CN1CCOCC1	96*	94*	15	0	0.1

High-throughput results deposited in PubChem BioAssay by several laboratories.
